Hits are enriched below; roughly 9.8% of the tested compounds scored in any of these assays.
ALDH1A1 block: qHTS Assay for Inhibitors of Aldehyde Dehydrogenase 1 (ALDH1A1); Purified ALDH1A1, NADH fluorescence, propionaldehyde substrate; Potency, µM (titrated, usually from 75.3 µM), for the others: top-dose activity, negative = inhibition, hits mostly inhibitors; 220,000 compounds, 7.3% hits; active = well fitted inhibition curve with a large enough effect, not every such curve was filed as active; inconclusive = small, poorly fitted or top-dose-only effect, or another doubt; inactive = no such curve, though single readings can be large or run the other way;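 also: potency is read from the fitted curve at half-maximal effect; plate controls were no enzyme wells and a reference inhibitor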
HTT cytoprotect: qHTS Multiplex Assay to Identify Dual Action Probes in a Cell Model of Huntington: Cytoprotection (ATP). PC12 HTT-Q103 induced, cytoprotection, ATP luminescence, 40 h. Potency, µM (series often up to 56.4 µM), for inactives: cytoprotection (ATP increase), usual class: activators. 230,000 compounds, 0.14% hits. AID 1471, 2008; also: potency is read from the fitted curve at half-maximal effect; % of control where 0% means no effect; nearly all actives have a fitted effect of over 45% in size
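Cells were plated at 1500 per well in phenol red-free DMEM with 5% equine and 5% calf serum. Tebufenozide (100 nM final) and compounds were added, then ATPlite reagent, and luminescence was read.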
HttQ103 aggreg: qHTS Multiplex Assay to Identify Dual Action Probes in a Cell Model of Huntington: Aggregate Formation (GFP) | PC12 HttQ103-GFP aggregates, Acumen cytometry, 40 h | Potency, µM (top dose mostly 46.1 µM), inactives show at the highest dose activity change, negative = inhibition, actives largely listed as inhibitors | 220,000 compounds, 1.1% hits; also: potency is read from the fitted curve at half-maximal effect; % is scaled to controls: 0 for no effect and ±100 for the full control effect; nearly all actives have a fitted effect of over 60% in size
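Using laser scanning cytometry, GFP-positive aggregates were counted after lysis of PC12 cells induced with 100 nM tebufenozide to express HTT exon 1 Q103–GFP. Compounds were tested in titration.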
CBFb RUNX1 block: qHTS Assay for Compounds Blocking the Interaction Between CBF-beta and RUNX1 for the Treatment of Acute Myeloid Leukemia; Runt-related transcription factor 1 (Homo sapiens) + Core-binding factor subunit beta …; AlphaScreen CBFb-His/RUNX1-biotin binding, biochemical; Potency, µM (highest dose often 59.8 µM), for inactives: top-dose activity, negative = inhibition, usual class: inhibitors; 230,000 tested, under 10 active; also: % of control where 0% means no effect
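Proteins preincubated together for 20 min at RT before compound addition; 15 min later, nickel and streptavidin beads were added and left 90 min prior to AlphaScreen measurement.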
KDM4E inh: qHTS Assay for Inhibitors of Human Jumonji Domain Containing 2E (JMJD2E); Lysine-specific demethylase 4E (Homo sapiens), B2RXH2; JMJD2E catalytic domain, FDH-coupled NADH fluorescence (FDH is formaldehyde dehydrogenase); Potency, µM (doses to about 57.1 µM), for the others: at the top dose activity change, negative = inhibition, hits mostly inhibitors; 230,000 compounds, 1.6% hits; AID 2147, 2009; active = well fitted inhibition curve with a large enough effect, not every such curve was filed as active; inconclusive = small, poorly fitted or top-dose-only effect, or another doubt; inactive = no such curve, though single readings can be large or run the other way;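 also: potency is read from the fitted curve at half-maximal effect; 0% = wells with enzyme and -100% = buffer wells without enzyme; nearly all actives have a fitted effect of over 50% in size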
HPGD block: qHTS Assay for Inhibitors of HPGD (15-Hydroxyprostaglandin Dehydrogenase). 15-hydroxyprostaglandin dehydrogenase [NAD(+)] (Homo sapiens), P15428. purified HPGD, NADH fluorescence kinetic, PGE2 substrate. 150,000 compounds, 4.3% hits. Potency, µM, for the others: at the highest dose activity change, negative = inhibition, actives largely listed as inhibitors; active = well fitted inhibition curve with a large enough effect, not every such curve was filed as active; inconclusive = small, poorly fitted or top-dose-only effect, or another doubt; inactive = no such curve, though single readings can be large or run the other way; also: potency is read from the fitted curve at half-maximal effect; % is scaled to controls: 0 for no effect and ±100 for the full control effect
Target sequence (P15428 whole entry, looked up): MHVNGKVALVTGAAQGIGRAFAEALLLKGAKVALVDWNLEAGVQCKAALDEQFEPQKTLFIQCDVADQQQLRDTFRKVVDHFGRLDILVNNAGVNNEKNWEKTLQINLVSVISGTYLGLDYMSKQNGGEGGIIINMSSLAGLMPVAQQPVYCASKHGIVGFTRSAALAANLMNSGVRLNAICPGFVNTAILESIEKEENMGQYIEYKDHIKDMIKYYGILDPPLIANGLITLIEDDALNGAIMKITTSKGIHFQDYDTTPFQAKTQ
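20 nM HPGD preincubated 15 min at room temperature with compound in 50 mM Tris-HCl pH 8, 0.01% Tween 20. Started with 1 mM NAD+ and 30 uM prostaglandin E2; NADH fluorescence (360/450 nm) read 5 times over 30-s intervals, last minus first.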
Active calls of the source: *; ? = inconclusive; . = no result given; [ ] = remark or other dose. Unless noted, calls follow the shape of the dose curve; as a rule, active = well fitted curve in the direction sought with a large enough effect; inconclusive = small, poorly fitted or top-dose-only effect, or another doubt; inactive = no such curve, though single readings can be large; an effect the other way counts as inactive or inconclusive.

SMILES	ALDH1A1 block	HTT cytoprotect	HttQ103 aggreg	CBFb RUNX1 block	KDM4E inh	HPGD block
CNC(=O)CN(C1CCCCC1)S(=O)(=O)c1ccc(OC)c(Cl)c1	1%	1%[10 µM]	7%	10%	3%	-8%
Cc1ccc(C)c(N=C2CCCN2Cc2ccccc2)c1C#N	-4%	9%[10 µM]	16%	-3%	1%	-5%
COc1ccc(C=C2c3ccccc3C(=O)c3ccccc32)c(OC)c1	.	-80%[10 µM]	-27%[9.22 µM]	.	-5%	.
COc1ccc(S(=O)(=O)N2CCN(C(=O)c3c(C)nn(-c4ccccc4)c3Cl)CC2)cc1	32µM*	9%[10 µM]	0%	0%	2%	-16%
O=S(=O)(c1cnc[nH]1)N1CCc2ccccc21	20µM*	13%	-3%	4%	1%	-1%
CSC(=S)N/N=C(\C)c1ccc(Br)cc1	19%	33%[10 µM]	-2%[9.22 µM]	1%	-3%	.
O=C(COc1ccc(Cl)cc1Cl)c1ccc[nH]1	.	12%[10 µM]	-13%[9.22 µM]	-2%	-4%	.
O=C(CSc1nc2cc(Cl)ccc2s1)N1CCCc2ccccc21	8.9µM*	-22%[10 µM]	-9%	?	0%	?
O=C(NNS(=O)(=O)c1ccccc1[N+](=O)[O-])c1ccc(O)cc1	3.2µM*	8%	-2%	2%	-2%	13µM*
Oc1ccc2ccccc2c1N=Nc1ccccn1	?	-76%	?	.	?	32µM*
COc1cc(S(=O)(=O)Nc2ccc(C)cc2)ccc1N=Cc1c(C)[nH]n(-c2ccc(C)cc2)c1=O	1%	-1%[10 µM]	14%	1%	3%	-17%
C=CC[C@@H]1C=C[C@H](O/N=C(\C)CCN2CCc3nc(-c4ccccc4)c(-c4ccccc4)cc3C2)[C@H](CO)O1	15%[13.5 µM]	-9%[10 µM]	.	-2%[13.1 µM]	.	.
C/C(=N\OCC(=O)Nn1c(C)nc2ccccc2c1=O)c1cccs1	.	-4%[10 µM]	7%[9.22 µM]	4%	0%	.
O=C(CSc1nc2c(cnn2-c2ccc(F)cc2)c(=O)[nH]1)N1N=C(c2cccs2)CC1c1ccc(F)cc1 (centres undefined)	?	.	-1%	11%[2.36 µM]	5µM*	?
COc1ccc(CCSc2nnc(C3CCCCC3)n2N)cc1	-8%	5%	-15%	1%	-27%	20µM*
Nc1ccc(N(S(=O)(=O)c2ccccc2)S(=O)(=O)c2ccccc2)c(Cl)c1	-12%[13.5 µM]	6%[10 µM]	.	.	.	-1%
CCCCCC(=O)NC(=S)NC1C2CC3CC(C2)CC1C3 (centres undefined)	.	-4%[10 µM]	-10%[9.22 µM]	6%	-3%	.
COc1ccc(-c2noc(CSc3nnc(Cc4ccccc4)n3-c3ccc(Cl)cc3)n2)cc1	?	-88%	?	-6%	-7%	-7%
Cc1ccc(S(=O)(=O)Oc2ccc(/C=C(/NC(=O)c3ccccc3)C(=O)NCC(=O)O)cc2)cc1	5µM*	0%[10 µM]	-9%[9.22 µM]	7%	-2%	.
O=c1c2c3c(sc2nc2n1CCCCC2)CCCCC3	?	13%[10 µM]	27%	9%	-4%	?
N#Cc1c(/N=C/c2cccs2)sc2c1CCC2	?	-20%	-3%	-16%	-2%	20µM*
O=C1[O][Bi][O]c2ccccc21	.	-1%	-7%	.	.	.
COc1ccc(CSc2nnc3[nH]c(=O)cc(N)n23)cc1	-3%	-60%	15%	-28%	8%	.
Cc1nnsc1C(=O)N1CCC(CO)(Cc2ccccc2Cl)CC1	.	3%[10 µM]	-15%[9.22 µM]	3%	0%	.
C/C(CC(C)(C)c1ccccc1)=N\NS(=O)(=O)c1ccccc1	13µM*	?	?	8%	-5%	.

Screening data from PubChem.
